Each structure is given as a SMILES string. A number with no mark means an inactive call. How the calls were made is not given here.

Pantothenate synthetase (Mycobacterium tuberculosis (strain ATCC 25618 / H37Rv)), sequence (P9WIL5 whole entry, looked up): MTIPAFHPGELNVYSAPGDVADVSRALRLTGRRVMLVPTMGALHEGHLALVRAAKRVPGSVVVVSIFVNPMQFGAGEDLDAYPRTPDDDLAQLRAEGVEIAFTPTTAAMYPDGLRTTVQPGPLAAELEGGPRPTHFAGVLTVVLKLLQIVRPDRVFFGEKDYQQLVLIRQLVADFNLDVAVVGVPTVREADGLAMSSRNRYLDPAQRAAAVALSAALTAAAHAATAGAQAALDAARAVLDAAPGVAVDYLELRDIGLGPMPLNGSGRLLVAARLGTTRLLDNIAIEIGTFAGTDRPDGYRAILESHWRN

The assay concerns the target Pantothenate synthetase (Mycobacterium tuberculosis (strain ATCC 25618 / H37Rv)) (UniProt P9WIL5). Description: Recombinant Mtb pantothenate synthetase (PanC) inhibitors, coupled enzyme, confirmatory (AID 375).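 Further: 0% = full reaction with vehicle and 100% = no enzyme background.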 Particulars: coupled enzyme assay; at 10 µM, hits give high values.
Usually inhibition stands for how much of the control response was suppressed. As for `Cc1cc(C(=O)NCc2cccnc2)no1`, the inhibition was 0%.
As for `CCCCn1c(CN2CCN(CCO)CC2)nc2ccccc21`, the inhibition was 0%.
Regarding `CCCC(=O)Nc1ccc(NC(=O)C2CC2)cn1`, the inhibition was 2%.
For the compound `COc1ccc(-c2nc(N3CCCC3)[nH]c(=O)c2C#N)cc1`, the inhibition was 0%.
Consider `CN(C1CCS(=O)(=O)C1)S(=O)(=O)c1cccc2nsnc12` (configuration not stated), for which the inhibition is 2%.
For the compound `O=C(NCc1ccco1)c1cnn2c(C(F)(F)F)cc(-c3ccco3)nc12`, the inhibition was 4%.
For `O=C(CSc1nnnn1-c1ccc2c(c1)OCO2)NCc1cccs1`, the inhibition was 0%.
On to `Nn1c(SCC(=O)Nc2ccc(S(=O)(=O)N3CCCC3)cc2)nnc1C(F)(F)F`, for which the inhibition was 0%.
`CCCC1CCC(C(=O)Nn2c(C)nc3ccccc3c2=O)CC1` (configuration not stated): the inhibition is 8%.
On to `COC(=O)CCC(=O)Nc1cccc(Cl)c1`, for which the inhibition was 0%.
As for `O=C(Nc1cc(C(F)(F)F)ccc1Cl)c1cc(C2CC2)on1`, the inhibition is 2%.
As for `CC(C)CCn1c(SCC#N)nc2c(sc3ccccc32)c1=O`, the inhibition was 2%.
On to `COc1ccc(-c2ccc(Nc3ccc(S(=O)(=O)N4CCCC4)cc3)nn2)cc1OC`, for which the inhibition is 11%.
Turning to `O=C1CN(C(=O)CN2CCCC2)C(c2ccccc2)c2cc(Br)ccc2N1` (configuration not stated), the inhibition is 0%.
Regarding `Cc1ccc2nc(NC(=O)C3CCCN(S(=O)(=O)c4cnc[nH]4)C3)sc2c1` (configuration not stated), the inhibition is 1%.
With `CCOc1ccc(CCNC(=O)CCc2nc(-c3ccc(OC)cc3)no2)cc1OCC`, the inhibition is 0%.
The value for `CSC1CCCCC1(O)CSc1nc2c(cc1C#N)CCCC2` (configuration not stated) was 4%.

These data come from PubChem BioAssay.
